The source of these data is PubChem BioAssay AID2384 (Southern Research Specialized Biocontainment Screening …, 2010).

The whole screen tested about 2,300 compounds, of which about 1,100 (48%) were called active. No rule for the calls is given here. The set was probably picked from earlier hits. The list shows a part of the results. Measured potencies and affinities stand elsewhere.

The term inhibition denotes the change of the read-out against control, counted positive when it falls.

This test can be described thus: inhibitors in S. typhi counter-screen strain, dose response, counter-screen for PhoP regulon inhibitor project, fluorescence, 4 h (AID 2384). The conditions noted are these: S. typhi GFP reporter counter-screen; series mostly up to 150 µM. On the technique in general: A counterscreen serves to expose hits that act by an unwanted route or on another target.
For the molecule `CC1Cc2ccccc2N1C(=O)CN1C(=O)C(=O)N(Cc2ccccc2)C1=O` (stereo not given), the inhibition result was “inactive”. In the case of `Cc1c(/C=N/NC(=O)c2sc3ccccc3c2Cl)cnn1C`, the inhibition result is “inactive”. As to `Cc1c(/C=N/NC(=O)c2ccc3c(c2)OCO3)cnn1C`, the inhibition entry is “inactive”. `N#CC1=C2N=C(N)c3ccccc3N2C2=C(C(=O)CCC2)C1c1cccc(Cl)c1` (stereo not given): the inhibition result was “inactive”. Consider `CC(C(=O)c1ccc2ccccc2c1)N1CCCCC1` (stereo not given), for which the inhibition result was “inactive”. For `c1ccc2oc(-c3ccc(Nc4nc(N5CCCCC5)nc(N5CCOCC5)n4)cc3)nc2c1`, the inhibition entry is “inactive”. With `CCOc1ccccc1NC1=NC2CS(=O)(=O)CC2S1` (stereo not given), the inhibition result is “inactive”. Take `CC(C)c1cc(C(=O)Nc2ccc3c(c2)OCO3)no1`: the inhibition result is “inactive”. `CCOC(=O)c1sc(N)c(C(=O)OC)c1C`: the inhibition result is “inactive”. The value for `S=C1SCN(Cc2cccnc2)CN1Cc1cccnc1` was “inactive”; that for `CC(OC(=O)Cc1coc2cc3c(cc12)CCC3)C(=O)NCc1ccc2c(c1)OCO2` (stereo not given) was “inactive”; that for `Cc1ccc(NC(=O)CN(C)C(=O)Cn2ccsc2=N)cc1` was “inactive”. Turning to `O=C(NC(C(=O)c1ccccc1)n1c(=O)cc[nH]c1=S)c1ccccc1` (stereo not given), the inhibition entry is “inactive”.

In the case of `CCSc1nc(C)cc(C)c1S(=O)(=O)c1ccccc1C`, the inhibition result was “inactive”.

Consider `CCN(CC)CCSc1nnc2c3ccccc3n(Cc3ccccc3)c2n1`, for which the inhibition entry is “inactive”. The value for `O=C1SC(c2ccccc2)=C/C1=C\N1CCCCC1` was “inactive”.

Consider `Cc1cc(C)n(-c2nc3ccccc3nc2N2CCN(C(=O)c3ccc(F)cc3)CC2)n1`, for which the inhibition result is “inactive”. In the case of `O=C(CCNS(=O)(=O)c1cccc2nonc12)N1CCN(c2cccc(Cl)c2)CC1` it was “inactive”. For `Cc1c(C=O)c2ccccn2c1C(=O)c1ccccc1`, the inhibition entry is “inactive”.

In the case of `CCCCC(=O)Nc1ccc2c(c1)C(=O)NC2=O`, the inhibition entry is “inactive”. For the molecule `CCOC(=O)COc1cccc2c(=O)n(CC(=O)N3CCCCC3)ccc12`, the inhibition entry is “inactive”.

Consider `COc1cccc(-c2cc(C(=O)O)[nH]n2)c1`, for which the inhibition result was “inactive”. With `COc1nc(N(C#N)CC(N)=O)nc(N2CCCC2)n1`, the inhibition result was “inactive”. For the molecule `CCCCOc1ccc(CN=C(N)N)cc1Cl`, the inhibition result was “inactive”. The value for `COc1ccc(CSCCN)cc1Cl` was “inactive”; that for `COC(=O)c1cc(CSC(=N)N)ccc1OCCC(C)C` was “inactive”. Regarding `CCOC(=O)c1c(CSC(=N)N)n(C)c2cc(Br)c(OC(C)=O)cc12`, the inhibition entry was “inactive”.

Take `Cn1cnc2cc(NC(=O)c3cccs3)ccc21`: the inhibition entry was “inactive”. For `CCOC(=O)c1cccc(NC(=O)c2cccs2)c1`, the inhibition entry is “inactive”. In the case of `CCN(CC)CCNc1nc(-c2ccc(OC)cc2)c(-c2ccc(OC)cc2)s1` it was “inactive”. For `COc1ccc(CC(=O)N(Cc2cc3cc(OC)ccc3[nH]c2=O)C(C)C)cc1`, the inhibition result is “inactive”.

As to `CC(=O)c1cccc(NC(=O)CCC2CCCC2)c1`, the inhibition entry was “inactive”.

For `CCC(=O)Nc1nnc(-c2ccco2)o1`, the inhibition entry was “inactive”.

`Cc1cc(=O)n(CC(C)C)c(O)c1C#N`: the inhibition result is “inactive”. Take `S=C1NCN(C2CCCCC2)CN1c1ccccc1`: the inhibition result is “inactive”. As for `CCc1nccc2c1[nH]c1ccccc12`, the inhibition entry was “inactive”. For the molecule `C=CCOc1ccc(-c2n[nH]c(=S)o2)cc1`, the inhibition result was “inactive”. With `O=C1c2ccccc2C2=Nc3ccccc3SC(c3ccccc3F)C12` (stereo not given), the inhibition result was “inactive”. The value for `COc1ccc(NC2=Nc3ccccc3CC2)cc1` was “inactive”; that for `Cc1cccc(NS(=O)(=O)c2ccc3c(c2)OCCO3)c1` was “inactive”. For `Cc1ccc(Cn2c(=N)c(C(=O)NCc3ccco3)cc3c(=O)n4ccccc4nc32)cc1`, the inhibition result was “inactive”. In the case of `c1ccc(CNc2nc(-c3ccccn3)nc3ccccc23)cc1` it was “inactive”; in that of `CN(CCO)CC(O)Cn1cnc2c1c(=O)n(C)c(=O)n2C` (stereo not given) (tested in a mixture with another compound), “inactive”. Take `COc1ccc(N2CCN(C(=O)c3cc4c(s3)-c3ccccc3S(=O)(=O)C4)CC2)cc1`: the inhibition result was “inactive”.

For the molecule `c1ccc(-c2nnc(-c3c[nH]c4ccccc34)nc2-c2ccccc2)cc1`, the inhibition entry is “inactive”.

Consider `O=c1oc2ccccc2c(O)c1C(c1ccccn1)c1c(O)c2ccccc2oc1=O`, for which the inhibition entry is “inactive”.

Consider `CC(C)(C)n1nc2c(c1NC(=O)Cc1cccs1)CSC2`, for which the inhibition entry is “inactive”. Take `CN(C)CCCN(C(=O)c1cc2cc([N+](=O)[O-])ccc2s1)c1nc2cc3c(cc2s1)OCCO3`: the inhibition result is “inactive”.

With `CCCCN(C)C(=O)c1ccc(S(=O)(=O)N2CCOCC2)cc1`, the inhibition result was “inactive”.

For `COC(=O)c1ccc(S(=O)(=O)N2CCC(c3nc4ccccc4o3)CC2)cc1`, the inhibition entry was “inactive”. Consider `O=C(NCc1cccnc1)C1c2ccccc2C(=O)N1Cc1ccccc1` (stereo not given), for which the inhibition entry was “inactive”. Take `CCOC(=O)c1c(C)sc2c1N(C(C)=O)c1cc(Cl)ccc1S2`: the inhibition entry is “inactive”. Turning to `NC(=O)c1c(NC(=O)CSc2nc(N)cc(=O)[nH]2)sc2c1CCCC2`, the inhibition entry was “inactive”. In the case of `CCOc1ccc(NC(=O)CN(C)C(=O)c2ccccc2CCc2ccccc2)cc1OCC` it was “inactive”; in that of `O=C(CC(=O)NCc1ccccc1)NCc1ccccc1`, “inactive”. `CCOCCCNC(=O)CN1CCN(Cc2ccccc2C)C1=O`: the inhibition entry was “inactive”. On to `COC(=O)C1C(=O)C2=C(CC1C)Nc1ccccc1NC2c1ccc(C)s1` (stereo not given), for which the inhibition result is “inactive”. On to `CCc1nn(CCCN2CCN(c3cccc(Cl)c3)CC2)c(=O)n1CCOc1ccccc1`, for which the inhibition entry was “inactive”. In the case of `Cc1nn(Cc2ccccc2Cl)c2sc(C(=O)Nc3ccccc3N3CCOCC3)cc12`, the inhibition entry is “inactive”. `CN1C(=O)C2(Nc3ccccc3-c3nc4ccccc4n32)c2ccccc21` (stereo not given): the inhibition result is “inactive”. As for `Oc1c(Br)cc(Br)cc1CNc1ccccn1`, the inhibition entry was “inactive”. Regarding `CC(C)N=C1NN=C(c2ccc(F)cc2)CS1`, the inhibition entry was “inactive”.

Consider `Cc1c(O)cccc1C(=O)N[C@@H](CSc1ccccc1)[C@H](O)CN1C[C@H]2CCCC[C@H]2C[C@H]1C(=O)NC(C)(C)C`, for which the inhibition entry was “inactive”. Turning to `Cn1c(CN2CCCCC2)nc2cc(NS(=O)(=O)c3ccc(Cl)cc3)ccc21`, the inhibition result was “inactive”. `COc1ccc(OCC(=O)Nc2ccc3c(c2)nc(CCN2CCC(C)CC2)n3C)cc1`: the inhibition result was “inactive”. `O=C(Nc1ccccc1)C1=C(O)CC(c2ccc(Cl)cc2)N2CCN=C12` (stereo not given): the inhibition entry is “inactive”. As to `O=c1c2cnn(-c3ccccc3)c2ncn1CCc1ccccc1`, the inhibition result was “inactive”. As to `O=C(NC(=O)c1ccccc1)OCC1CCCN2CCCCC12` (stereo not given), the inhibition entry is “inactive”. As for `COc1ccccc1NC(=O)Cn1nc(-c2ccncc2)nc1SCC(=O)NC1CCCC1`, the inhibition result was “inactive”.

With `C=CCn1c(C)c(C(C)=O)c(SC)nc1=S`, the inhibition entry is “inactive”. For the molecule `Nc1nonc1C(=O)NCCN=Cc1cc(Cc2ccccc2)cc(Br)c1O`, the inhibition result was “inactive”.

For the molecule `CCN(CC)Cc1c(C(=O)N/N=C/c2cccs2)nnn1-c1nonc1N`, the inhibition result is “inactive”.

With `CCOC(=O)c1c(C)[nH]c(C(=O)CN2C(=O)NC(C)(c3ccc4ccccc4c3)C2=O)c1C` (stereo not given), the inhibition result was “inactive”. Consider `CCOC(=O)C(NC(=O)c1cccnc1)(Nc1cccc(C)n1)C(F)(F)F` (stereo not given), for which the inhibition entry is “inactive”.

As to `Nc1[nH]c(=O)ncc1F`, the inhibition result was “inactive”. For the molecule `O=C(Nc1cccnc1)c1cc(Br)c(Br)s1`, the inhibition result was “inactive”. In the case of `N#CCC(=O)N/N=C/c1ccccc1Cl` it was “inactive”; in that of `COc1ccc(/C=N/NC(=O)c2cccnc2)cc1`, “inactive”. The value for `CCN(CC)Cc1c(C(=O)N/N=C/c2cccc3ccccc23)nnn1-c1nonc1N` was “inactive”; that for `O=C(N/N=C/c1cccnc1)c1cccc(Cl)c1` was “inactive”. With `CCN(CC)S(=O)(=O)c1cc(NC(=O)C2Cc3ccccc3C(=O)O2)ccc1C` (stereo not given), the inhibition entry was “inactive”.

With `Cc1ncc([N+](=O)[O-])n1CC(=O)NC1CCCC1`, the inhibition entry is “inactive”.

Consider `CC(C)C(c1nnnn1Cc1ccccc1)N(CCCO)Cc1cc2cc3c(cc2[nH]c1=O)OCO3` (stereo not given), for which the inhibition entry was “inactive”. In the case of `COC(=O)c1ccc(CSc2ccc3nnc(-c4ccc(OC)c(OC)c4)n3n2)o1`, the inhibition entry is “inactive”. The value for `CCOc1ccc2nnnn2n1` was “inactive”; that for `Cc1ccsc1/C=N/NC(=O)c1ccncc1` was “inactive”; that for `Cc1ccsc1/C=N/Nc1ccc(C(=O)O)cc1` was “inactive”.

On to `CCOC(=O)C1Nc2c(F)cc(C)cc2C2c3ccccc3CC12` (stereo not given), for which the inhibition result is “inactive”.

Regarding `CC1(C)CC(=O)C(C=NCC2CCN(C(=O)Cc3ccccc3)CC2)=C(O)C1`, the inhibition result is “inactive”. In the case of `CC(C)c1ccc(NC(=O)CSc2nnc(-c3ccccn3)n2C)cc1` it was “inactive”. In the case of `Cc1ccc(/C=N/NC(=O)CSc2nc3ccccc3n2C)s1`, the inhibition entry is “inactive”. `COc1ccc(NC(=O)CC2Sc3ncnn3C2=O)cc1` (stereo not given): the inhibition entry was “inactive”. For `COc1ccc(CCNC2CCCCC2)cc1`, the inhibition entry was “inactive”. As for `O=Cc1cc(CCC(=O)O)ccc1O`, the inhibition result is “inactive”. `CCOC(=O)c1ccc(NC(=O)CSc2nc(N3CCOCC3)nc(N3CCOCC3)n2)cc1`: the inhibition entry was “inactive”. In the case of `CCOC(=O)c1ccc(NC(=O)c2cc3c(s2)CCC3)cc1` it was “inactive”; in that of `CCCCOc1ccc(CN2CCC(O)CC2)cc1`, “inactive”. The value for `CCCCCCOc1ccc(N2C(=O)CC(SC(=NCC)NCC)C2=O)cc1` (stereo not given) was “inactive”; that for `Cc1cc(C)n2nc(SCn3nnc4ccccc4c3=O)nc2n1` was “inactive”. Turning to `Cc1ccc(NC(=O)CSc2ccc(-c3ccco3)nn2)cc1`, the inhibition result is “inactive”. As for `O=C(CCNC(=O)c1ccco1)Nc1cccc(Br)c1`, the inhibition entry was “inactive”.

Turning to `CCC1(CC)C(=O)NC(=O)NC1=Nc1cccc(OC)c1`, the inhibition result was “inactive”. In the case of `Cc1ccc(N2C(N)=C(C#N)C(c3cccnc3)C3=C2CC(C)(C)CC3=O)cc1` (stereo not given) it was “inactive”; in that of `C=CCSc1nnc(NC(=O)CSc2nc3ccccc3o2)s1`, “inactive”; in that of `COc1ccccc1C(=O)NNC1=C(C(=O)C(F)(F)F)CCC1`, “inactive”. Consider `Cc1cc(C)c(-n2nnnc2SC(C)C)c(C)c1`, for which the inhibition result was “inactive”. On to `COc1cc2c(cc1OC)[C@H](Cc1ccc(O)cc1)NCC2`, for which the inhibition result was “inactive”.

As for `Cc1cccc(N2CCN(C(=O)CCN3C(=S)NC(C)(C)CC3C)CC2)c1C` (stereo not given), the inhibition entry is “inactive”. With `COc1cc2c(cc1OC)CN(C(=O)CCCN1C(=O)c3ccccc3C1=O)CC2`, the inhibition entry was “inactive”. The value for `COc1ccc(C(=O)Oc2cc(C(=S)N3CCOCC3)ccc2OC)cc1` was “inactive”; that for `Cc1c(-n2c(SCC(=O)C(C)(C)C)nc3ccccc3c2=O)c(=O)n(-c2ccccc2)n1C` was “inactive”. In the case of `NC(=O)c1cc(C(=O)c2ccc(Cl)cc2Cl)c[nH]1` it was “inactive”; in that of `NC(=O)c1ccc[n+](CC(=O)c2cccc([N+](=O)[O-])c2)c1`, “inactive”. With `O=Cc1ccc(N2CCCCCC2)cc1`, the inhibition entry was “inactive”. Consider `CC(C)CN1CCN(Cc2cnc(N3CCOCC3)s2)CC1CCO` (stereo not given), for which the inhibition entry is “inactive”.
